Compound activity from PubChem.
Wnt bcat act: activators of Wnt/beta-catenin signaling. Wnt/beta-catenin reporter cell assay, activator, plate reader. activation, % at 9.35 µM. actives 1.2% (n = 300,000); in the data active = activation above about 30%, passing the limit was not always enough; inconclusive = no clear call, values can overlap the other calls;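 also: 0% = neutral control wells and 100% = positive control wells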
SMARCA2 activ: increases SMARCA2 function in MMTV reporter cells. MG213 cells, MMTV-luciferase reporter, dexamethasone, overnight. activation, % at 9.1 µM. actives 1% (n = 370,000); in the data active = activation above about 7.8%;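 also: 0% = vehicle wells and 100% = reference activator wells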
HSF1 inh: HSF1 inhibition; activity change, negative = inhibition, % at 7.5 µM (by protocol); actives 0.77% (n = 300,000); NIH3T3-HGL HSE-luciferase, MG132-induced, luminescence 8 h; active compounds read low;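 active = more than half of replicate wells show activity change below -50%, luminescence cut by over half; inconclusive = some wells, but at most half, below -50%; inactive = no replicate well below -50%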;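 also: luciferase reports HSF-1 transcriptional activity via heat shock element; 0% = median of DMSO wells and -100% = zero luminescence signal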
MITF act: activators of MITF-driven TRPM1 promoter activity in SK-MEL-5 cells; SK-MEL-5 TRPM1-promoter luciferase, 24 h; % of positive control, neutral wells = 0; activation, % at 12.5 µM; actives 0.75% (n = 300,000); AID 588334;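 active = mean activation of at least 80% with every replicate also reaching 80%; inconclusive = mean reaches 80% but some replicate falls short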;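 also: 0% = neutral control wells and 100% = parthenolide positive control wells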
esBAF inh: SWI/SNF esBAF complex inhibition; actives 2% (n = 350,000); reporter increase, % at 12.5 µM; mouse ES cells, Bmi1-luciferase knock-in reporter, 24 h; 100% = twice the neutral-well signal; AID 602393; in the data active = activation above about 40%; inconclusive = no clear call, values can overlap the other calls;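 also: 0% = median of the plate's neutral control wells and 100% = double that signal; a rise in the Bmi1 reporter signal indicates esBAF inhibition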
HSF-1 act: increases HSF-1 driven luciferase reporter signal; NIH3T3-HGL HSF-1 luciferase reporter, MG132, 8 h; 100% = twice DMSO control signal; activation, % at 9 µM; actives 1.7% (n = 300,000); AID 504408;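 active = mean replicate activation of at least 50% with a set share of replicates each reaching 50%; inconclusive = only one of those two conditions met; inactive = mean below 50% and too few replicates reaching it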;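 also: 0% = median of the neutral control wells and 100% = twice that signal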
* marks the source's active call; other numbers are inactive results; ? = inconclusive; . = no result shown. Shown are actives, neighbours in structure and some others; about 4.3% of the full set was active somewhere.

SMILES | Wnt bcat act | SMARCA2 activ | HSF1 inh | MITF act | esBAF inh | HSF-1 act
C=CCc1ccc(OCC(O)CO)c(OC)c1 (centres undefined) | -1.5 | 4.9 | 21.9 | 3.4 | . | 71.4*
CCOC(=O)CN1C=C(c2ccc3ccccc3n2)C(C[N+](=O)[O-])c2ccccc21 (centres undefined) | . | . | 58.8 | 16.2 | . | 93.8*
Clc1ccc(/C=C/c2ncc3ccccn23)cc1 | 40.6* | 3.1 | 26.6 | 33.6 | . | 47.8
CN(C)c1ccc(NC(=O)c2ccc3nsnc3c2)cc1 | . | 5.4 | -4.2 | 67.2 | 10.9 | 24.8
O=C(O)/C=C/C(=O)Nc1ccc(C(=O)c2ccccc2)cc1 | -0.6 | 3.4 | -8.5 | 7.0 | . | -10.6
BrC(=C\c1ccccc1)/C=N/N1CCN(c2ccccc2)CC1 | 3.5 | 3.3 | 107.0 | 10.9 | . | 162.5*
S=C(Nc1ccc(Cl)cc1Cl)NC1CCCCC1 | . | 4.9 | 11.1 | 107.4* | 84.3* | 19.8
COc1ccccc1NC(=O)c1ccc(NC(=O)c2cc3c(s2)CCC3)cc1 | . | 0.0 | -8.1 | 4.9 | . | -14.8
CC1CCCN(C(=O)c2sc3cc([N+](=O)[O-])ccc3c2Cl)C1 (centres undefined) | . | 1.4 | -5.0 | 36.1 | 46.3* | -11.3
CC(C)c1ccc2nc(N)sc2c1 | 10.9 | 3.6 | 9.9 | 92.0* | -5.3 | 24.5
N#C/C(=C\c1c(Cl)cccc1Cl)c1nc2ccccc2[nH]1 | 1.3 | 4.4 | 1.6 | -6.1 | 9.5 | 10.6
CO[C@H]1CN(C)C(=O)c2cc(NC(=O)c3cnccn3)ccc2OC[C@H](C)N(C(C)=O)C[C@@H]1C | . | . | . | . | 3.1 | .
O=C(Nc1ccccc1)OCc1cc(-c2ccccc2Cl)on1 | . | 1.5 | 29.7 | 65.2 | 49.7* | 41.6
CCc1ccccc1Nc1nc(-c2cccnc2)cs1 | 18.3 | -0.1 | 3.6 | . | 23.0 | 17.0
Cc1ccc(C(=O)CSc2nnc3n2CCCCC3)s1 | 21.9 | 5.4 | . | 45.9 | 64.8* | .
O=C(CSc1cccc2cccnc12)N1CCCC1 | . | 5.7 | 57.4 | -30.5 | . | 59.6*
CCNC(=O)C[C@@H]1CC[C@H]2[C@H](COc3ccc(NC(=O)C4CCOCC4)cc3C(=O)N2C)O1 | . | . | . | . | -5.6 | .
CCN(CC)c1ccc(NC(=O)/C=C\c2ccccc2Cl)cc1 | . | 6.1 | . | 95.9* | 37.2 | .
CS(=O)(=O)n1nc(-c2ccccc2)nc1N | . | -2.8 | . | 1.5 | 4.0 | .
C[C@H](CO)N1C[C@H](C)[C@@H](CN(C)C(=O)CCCN(C)C)OCCCC[C@H](C)Oc2ccc(NC(=O)c3ccncc3)cc2C1=O | . | . | . | . | 2.4 | .
Cc1ccc(N2CCN(c3ccc(NCc4nc5ccccc5n4C)cc3)CC2)cc1 | 0.5 | -1.3 | 3.0 | 1.3 | . | 22.9
CCN1CCN(Cc2ccc(NC(=O)c3ccc(C)c(NC(=O)c4nccn4C)c3)cc2C(F)(F)F)CC1 | -4.5 | 0.2 | -37.0 | -3.0 | -6.0 | -37.9
O=C(CS(=O)(=O)c1cn(Cc2ccc(Cl)cc2)c2ccccc12)N1CCCC1 | 2.8 | -2.4 | 11.5 | . | 7.6 | 33.1
COc1cccc(NC(=O)Nc2ccc3c(c2)OCO3)c1 | 40.4* | 1.5 | 23.3 | 67.4 | 61.3* | 34.0
Fc1ccccc1-c1ccc(/C=N/Nc2nc3ccccc3[nH]2)o1 | 53.1* | 4.2 | 378.7 | 13.1 | . | 383.7*
SMILES | Wnt bcat act | SMARCA2 activ | HSF1 inh | MITF act | esBAF inh | HSF-1 act
C/C(=N\NC(=O)c1ccc(Cl)cc1)c1ccccn1 | 14.6 | 2.1 | 4.7 | . | -9.4 | 18.1
CNc1oc(-c2ccc(OCc3ccccc3)cc2)nc1C#N | . | 2.6 | 26.0 | 75.5 | 68.9* | 45.2
C[C@H](CO)N1C[C@H](C)[C@@H](CN(C)C(=O)c2ccccc2)OCCCC[C@H](C)Oc2ccc(NC(=O)NC3CCCCC3)cc2C1=O | . | . | . | . | -4.0 | .
C/C=C/c1ccc([C@H]2[C@H](CO)N(C(=O)CC)[C@H]2CN(C)S(C)(=O)=O)cc1 | . | . | . | . | -2.1 | .
Cc1ccc(C(=O)/C=C/Nc2cccc([N+](=O)[O-])c2)o1 | . | 3.4 | 21.7 | 84.9* | . | 59.0*
CC1CCCCN1CCCNC(=O)c1ccc2c(c1)NC(=O)CN2C (centres undefined) | -1.4 | 7.9* | . | . | -6.1 | .
O=C(O)/C=C/C(=O)Nc1ccc(Oc2ccccc2)cc1 | -0.2 | -4.0 | -54.1* | 10.5 | 7.7 | -59.0
O=C(O)C[C@@H]1CC[C@H](NC(=O)c2ccncc2)[C@@H](CO)O1 | . | . | . | . | -0.2 | .
O=C(c1cc2c(s1)-c1ccccc1OC2)N1CCN(c2ccccc2)CC1 | -3.3 | -1.0 | -63.6* | 3.3 | -0.9 | -69.9
COc1ccc(CN2C(=O)c3cccc4cccc(c34)C2=O)cc1 | 41.4* | -3.7 | -4.0 | -2.7 | . | -10.6
CCOC(=O)N/N=C\c1ccc([N+](=O)[O-])s1 | -1.4 | -0.8 | 9.5 | -29.6 | . | 8.4
CNc1nc(-c2ccc3c(c2)CCN3C(=O)c2ccc(F)cc2)cs1 | -3.8 | -3.3 | . | 32.6 | 51.7* | .
CNC[C@@H]1Oc2cc(C#Cc3ccc(OC)cc3)ccc2S(=O)(=O)N([C@@H](C)CO)C[C@H]1C | . | . | . | . | -3.2 | .
C[C@@H]1CCCCO[C@@H](CN(C)C(=O)Nc2ccc(C(F)(F)F)cc2)[C@H](C)CN([C@@H](C)CO)C(=O)c2cc(NC(=O)NC3CCCCC3)ccc2O1 | . | . | . | . | -1.1 | .
Cc1ccc(C(=O)N2c3ccccc3CC2C)o1 (centres undefined) | 12.9 | 7.7 | 31.9 | 51.1 | 9.7 | 54.4*
CCN(C(=O)c1ccc2c(Cl)c3c(nc2c1)CCC3)c1ccc(C)c(C)c1 | -2.8 | -2.7 | 4.4 | -2.2 | -3.7 | -9.4
CCOc1ccccc1OCCOCCOc1ccccc1[N+](=O)[O-] | 6.3 | -4.5 | 5.6 | 3.1 | . | 19.8
CCOC(=O)c1cnc2ccc(C)cc2c1Sc1ccc(F)cc1 | -4.9 | 3.5 | 38.1 | 25.8 | 31.8 | 60.1*
C[C@@H]1CCCCO[C@@H](CN(C)S(=O)(=O)c2ccc(F)cc2)[C@H](C)CN([C@H](C)CO)C(=O)c2cc(NC(=O)Nc3ccc(C(F)(F)F)cc3)ccc2O1 | . | . | . | . | 1.6 | .
O=C(c1ccco1)N1CCCC(Nc2ccc3c(c2)OCCO3)C1 (centres undefined) | 14.4 | 4.1 | 19.7 | 29.0 | 43.0* | 19.4
COc1ccc(NC(=O)C2=C(C)NC(=S)NC2c2ccc(O)c(OC)c2)cc1 (centres undefined) | -5.9 | -2.4 | 1.1 | -6.8 | . | 21.4
O=C(NC1C(=O)NNC1c1ccccc1)c1ccc(F)cc1 (centres undefined) | -2.7 | 0.2 | 7.4 | 13.0 | 18.8 | 3.2
CCCNC(=O)c1cc(-c2ccc3c(c2)OCO3)on1 | 33.4* | 1.1 | 20.0 | 52.7 | -9.7 | 32.9
Cc1ccc(Nc2n[nH]c(=S)s2)cc1C | 12.0 | 7.5 | . | . | 50.9* | .
Cc1cc(C)n(CC(=O)O)c(=O)c1[N+](=O)[O-] | 35.3* | -1.9 | . | -0.4 | . | .
